# Measured values reported in ChEMBL document CHEMBL3433997, “St. Jude Leishmania screening dataset” (2016).
# Values joined by “and” are separate entries in the source; they are usually repeats but may differ in a detail not shown here. Equal entries are not always repeated.
# Legend:
# Type in all cases: functional
# [1] = molecular target: Solute carrier family 2, facilitated glucose transporter member 1 (Homo sapiens) (UniProt P11166); test: ST_JUDE_LEISH: Cytotoxicity at 2uM final concentration against transgenic Leishmania Mexicana promastigotes LmGLUT1 that are glucose transport deficient and complemented with the human glucose transporter GLUT1. Activity is measured by DNA content using SYBR green in vitro
# [2] = molecular target: Hexose transporter 1 (Plasmodium falciparum) (UniProt O97467); test: ST_JUDE_LEISH: Cytotoxicity at 2uM final concentration against transgenic Leishmania Mexicana promastigotes LmPfHT that are glucose transport deficient and complemented with the Plasmodium falciparum hexose transporter. Activity is measured by DNA content using SYBR green in vitro
# [3] = molecular target: Glucose transporter (Leishmania mexicana) (UniProt O61059); test: ST_JUDE_LEISH: Cytotoxicity at 2uM final concentration against transgenic Leishmania Mexicana promastigotes LmGT2 that are glucose transport deficient and complemented with the L. Mexicana glucose transporter 2. Activity is measured by DNA content using SYBR green in vitro
# Sequence of Solute carrier family 2, facilitated glucose transporter member 1 (Homo sapiens) (P11166 whole entry): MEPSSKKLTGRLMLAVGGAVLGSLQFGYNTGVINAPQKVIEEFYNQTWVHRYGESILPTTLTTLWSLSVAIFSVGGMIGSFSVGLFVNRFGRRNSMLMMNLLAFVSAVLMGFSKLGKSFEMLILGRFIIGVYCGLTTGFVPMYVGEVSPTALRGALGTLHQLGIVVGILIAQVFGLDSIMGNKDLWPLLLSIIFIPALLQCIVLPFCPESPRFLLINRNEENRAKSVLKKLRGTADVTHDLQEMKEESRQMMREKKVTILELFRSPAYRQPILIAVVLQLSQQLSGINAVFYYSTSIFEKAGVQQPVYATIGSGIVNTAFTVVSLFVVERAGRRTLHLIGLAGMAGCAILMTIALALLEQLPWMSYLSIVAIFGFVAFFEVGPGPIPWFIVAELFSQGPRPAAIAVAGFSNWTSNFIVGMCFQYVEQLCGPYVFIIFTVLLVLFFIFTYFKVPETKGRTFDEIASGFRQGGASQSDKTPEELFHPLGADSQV
SMILES,inhibition [1],inhibition [2],inhibition [3]
Oc1ccc(CN2CCN(CCOC(c3ccc(F)cc3)c3ccc(F)cc3)CC2)cc1Cl,4.68%,-0.31%,-0.74%
CSc1ccc(C[C@@H](C)NC[C@H](O)c2cccc(Cl)c2)cc1,2.36%,1.34%,2.94%
COc1cccc(C=CC(=O)NC2CCC(CN3CCC(c4c[nH]c5ccccc45)CC3)CC2)c1OC (centres undefined),1.83%,2.37%,14.2%
FC(F)(F)c1cccc(N2CCC(CN3CCC(c4c[nH]c5ccccc45)CC3)CC2)n1,7.61%,6.91%,7.85%
CCCc1cc([C@@H](O)[C@@H]2C[C@@H]3CCN2C[C@@H]3CC)c2ccccc2n1,-0.67%,3.99%,0.11%
O=C1c2ccccc2CCC1CCN1CC=C(c2c[nH]c3ccccc23)CC1 (centres undefined),2.89%,3.52%,3.16%
COc1ccccc1CNCC(O)c1cc(C(F)(F)F)ccc1C(F)(F)F (centres undefined),0.84%,0.58%,1.6%
CC[C@@]1(O)C(=O)OCc2c1cc1n(c2=O)Cc2c-1nc1cc3c(cc1c2CN1CCOCC1)OCO3,51.3%,76.7%,71.6%
CC(C)CNCc1cccc(-c2ccc(CN(C(=O)c3cccs3)C3CCN(Cc4ccccc4)CC3)cc2)c1,2.62%,4.53%,6.86%
Fc1ccc2[nH]cc(CCN3CCC(CNCc4ccccc4)CC3)c2c1,6.4%,5.46%,1.2%
OC(CNC1CCCCCCC1)c1ccc(Cl)c(Cl)c1 (centres undefined),1.96%,2.06%,2.43%
COC(C(=O)OCCC1CCCN1C)(c1ccccc1)c1ccccc1 (centres undefined),-0.93%,-0.75%,-4.58%
N=C(N)NC(=O)Nc1ccc([N+](=O)[O-])c(Cl)c1,0.15%,1.53%,0.59%
Cc1ccc(C)c(C=CC(=O)NC2CCC(CN3CCC(c4c[nH]c5ccccc45)CC3)CC2)c1 (centres undefined),1.09% and 15%,1.99% and 11.5%,1.04% and 10.2%
CNCCCCCCc1ccc(CC(C)NCC(O)c2cccc(Cl)c2)cc1 (centres undefined),6.3%,2.29%,0.1%
CC(C)CNCc1cccc(-c2cccc(CN(C(=O)c3cccs3)C3CCN(Cc4ccccc4)CC3)c2)c1,11.3%,7.75%,6.04%
Cc1cc2ccc(CNCCc3ccccc3Br)cc2nc1N,3.28%,2.77%,3.87%
COc1ccc(C(=O)C2CC2CN2CC=C(c3c(C)[nH]c4ccccc34)CC2)cc1 (centres undefined),-1.12%,2.52%,3.3%
COCC(=O)N(Cc1ccccc1-c1ccc(CNCCc2ccccc2)cc1)C1CCN(Cc2ccccc2)CC1,0.08%,0.27%,-3.2%

SMILES,inhibition [1],inhibition [2],inhibition [3]
COCCNCc1cccc(-c2cccc(CN(C(=O)Nc3ccccc3)C3CCN(Cc4ccccc4)CC3)c2)c1,3.2%,2.07%,1.33%
CS(=O)(=O)Nc1ccc2c(C3CCN(CC4CCN(C(=O)/C=C/c5ccc(Cl)c(Cl)c5)CC4)CC3)c[nH]c2c1,-0.41%,0.85%,-2.09%
CC[C@H]1CN2CC[C@@H]1C[C@H]2[C@H](O)c1cc(-c2c(C)noc2C)nc2ccc(OC)cc12,3.43%,4.92%,6.01%
C[C@H](Cc1ccc(OCCCCCCOc2ccccc2)cc1)NC[C@H](O)c1cccc(Cl)c1,-0.31%,-0.04%,-0.25%
CC(Cc1ccc(OCc2ccccc2)cc1)NCC(O)c1cccc(Cl)c1 (centres undefined),5.48%,3.61%,4.23%
COc1cccc(O)c1CNCC(O)c1cccc(C(F)(F)F)c1 (centres undefined),0.43%,0.5%,0.29%
O=C(/C=C/c1ccc(Cl)c(Cl)c1)NC1CCC(N2CCC(c3c[nH]c4ccccc34)CC2)CC1 (centres undefined),26%,6.98%,4.41%
CC1(CCCCN2CC=C(c3c[nH]c4ccccc34)CC2)C(=O)Nc2ccccc21 (centres undefined),0.6%,-0.08%,2.1%
COc1ccc2[nH]cc(C3CCN(Cc4ccc(NC(=O)c5ccc(-c6ccccc6)cc5)cc4)CC3)c2c1,3.87%,2.27%,3.28%
Cc1ccc(CC(C)NCC(O)c2cccc(Br)c2)cc1 (centres undefined),1.02%,-0.15%,1.21%
O=C(C=Cc1ccc(Br)cc1)NC1CCC(CN2CCC(c3c[nH]c4ccccc34)CC2)CC1 (centres undefined),2.45%,2.86%,4.98%
COc1cc(CC(C)NCC(O)c2cccc(C(F)(F)F)c2)ccc1OCc1ccccc1 (centres undefined),4.94%,4.6%,3.99%
Cc1ccc(/C=C/C(=O)NC2CCC(CN3CCC(c4c[nH]c5ccccc45)CC3)CC2)cc1 (centres undefined),0.19% and 4.55%,1.12% and 3.15%,2.44% and 0.47%
FC(F)(F)c1ccc(NC(=S)N2CCC(CN3CCC(c4c[nH]c5ccccc45)CC3)CC2)cc1,-0.87%,-0.06%,2.98%
CN(C)CCc1c[nH]c2ccc(C(=O)Nc3ccc(-c4ccncc4)cc3)cc12,0.58%,0.83%,0.61%
CN1CC=C(c2csc3ccc(NC(=O)Nc4ccc(-c5ccncc5)c(Cl)c4)cc23)CC1,0.03%,-0.33%,0.2%
O=C(/C=C/c1ccc(Cl)c(Cl)c1)N1CCC(CN2CCC(c3c[nH]c4ccc(NS(=O)(=O)c5cccs5)cc34)CC2)CC1,6.53%,5.86%,5.21%
Cc1c(C)c2c(c(C)c1O)CC[C@@](C)(C(=O)NC1CCC(CN3CCC(c4c[nH]c5ccccc45)CC3)CC1)O2 (some centres undefined),6.35%,5.08%,3.01%
CN(C)CCCOc1ccc(CN2CCC(c3c[nH]c4ccc(NCC5CCCCC5)cc34)CC2)cc1,3.02%,3.5%,3.06%
